Key:
Experiment in all cases: PBM binding z-score (relative to random genomic background probes); higher = stronger binding; sequences stand for … in GC…GCGATTGACAGCGTAGAATGAAGG
[1] = test system: FXR:RXRa (NR concentration 270 nM, RXRa partner concentration 90 nM)
Procedure, shortened: (§1)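 Random background probes are the reference for binding z-scores. These scores derive from regression-normalized fluorescence on custom Agilent 4×180K protein-binding microarrays incubated 1 h with ligand-free nuclear receptor dimers. Binding was detected with antibodies against each partner (one per run).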

[2] = test system: LXRa:RXRa (NR concentration 270 nM, RXRa partner concentration 90 nM)
Procedure, shortened: as §1

[3] = test system: LXRa homodimer (NR concentration 270 nM)
Procedure, shortened: as §1

[4] = test system: LXRb:RXRa (NR concentration 270 nM, RXRa partner concentration 90 nM)
Procedure, shortened: as §1

[5] = test system: LXRb homodimer (NR concentration 270 nM)
Procedure, shortened: as §1

[6] = test system: PPARa:RXRa (NR concentration 270 nM, RXRa partner concentration 90 nM)
Procedure, shortened: as §1

[7] = test system: PPARg:RXRa (NR concentration 180 nM, RXRa partner concentration 90 nM)
Procedure, shortened: as §1

[8] = test system: PPARg:RXRa 270nM:90nM, anti-RXR (NR concentration 270 nM, RXRa partner concentration 90 nM)
Procedure, shortened: as §1

[9] = test system: PPARg:RXRa 30nM:10nM, anti-RXR (NR concentration 30 nM, RXRa partner concentration 10 nM)
Procedure, shortened: as §1

[10] = test system: PPARg:RXRa 90nM:30nM, anti-RXR (NR concentration 90 nM, RXRa partner concentration 30 nM)
Procedure, shortened: as §1

Sequence	PBM binding z-score [1]	PBM binding z-score [2]	PBM binding z-score [3]	PBM binding z-score [4]	PBM binding z-score [5]	PBM binding z-score [6]	PBM binding z-score [7]	PBM binding z-score [8]	PBM binding z-score [9]	PBM binding z-score [10]
TCTTGAAGATCAAGCAGGTTAAGAAAGCCTGAGT	0.132	0.199	-0.36	0.402	-0.998	0.437	-0.324	1.11	2.96	1.74
CTCGAAAGGTCCGTTGAGGTGAGTATACGGATAA	0.973	-0.377	-0.421	-0.34	-0.666	0.249	-0.102	0.101	-0.184	-0.198
CCTACTGGGCCACGAGAGGTCATTGATTCAGTGA	3.4	4.47	4.55	3.57	0.302	4.09	4.45	4.16	1.68	3.1
AGTAGTTGGTCAGCTGAGGTCACACACAATTCGG	4.48	3.37	2.92	3.55	0.79	3.63	1.63	2.33	0.674	1.56
TAGCCTACGTCATGCGGGCCAGTATAGTGTCGGC	-0.993	-0.942	-0.548	-1.15	-0.753	-0.592	0.156	-0.778	-0.767	-0.769
CAAACTAGGTCAAGAGGTCACAGTCCGCTTCCCG	6.79	5.84	4.4	4.97	1.01	6.61	10.2	8.35	7.25	8.69
TCGAGTAGGTTACCAATGGGGCATGCAGCTTTCT	-0.0297	0.818	-0.705	0.567	-0.608	1.07	0.261	1.08	0.922	1.1
CGAACTAGGTCAGTACAGGACAGTGAAGGATGAT	1.58	1.83	-0.0342	0.493	-0.478	3	4.93	4.25	1.71	3.39
CAAGACAGGTGAAAGGTAACTCAGTCTGGTACGC	1.04	1.14	-0.209	0.929	0.289	3.73	5.4	5.94	4.14	6.08
CCTTACGGGTCGCGAGGTTATAGCACGACGAGCG	2.87	1.99	-0.147	1.82	-0.455	3.61	1.91	2.15	0.056	0.872
CCTCGGAGGACAGAAGGTCAGACCTGTCCGCTTT	1.44	1.56	0.0539	1.3	-0.489	1.9	0.19	0.86	-0.764	0.0778
GGAACGAGGGCAATCGAGTTGATAGCATGGCGAT	0.644	0.434	-0.647	-0.187	-0.883	1.38	1.12	0.753	-0.285	0.268
ACTAGTAGTTGAGACGAGGGCAACCGATAGGTTG	0.415	0.0058	-0.401	-0.109	-0.494	0.237	0.537	-0.227	-0.398	-0.329
CCTCGTAGGACAACAGGAGGTCAGAGCTGCCAGA	0.951	2.16	1.91	1.57	-0.267	1.99	0.534	0.644	-0.534	0.258
CGAACTACGTCAAGGACAGTGAATCTCCGCACGC	-0.000991	-0.458	0.0307	-0.729	-0.268	-0.387	0.65	-0.549	-0.403	-0.799
CCTGCTAGGTCAATGGTCTGCTAAAGCAGCTCGC	2.61	2.26	-0.00615	1.78	-0.252	2.75	2.2	2.86	-0.129	1.83
ATCTCTAGGTAAGCCTCAGTTCAGTGAAGAACGC	0.31	0.658	0.468	0.438	0.861	0.35	-0.00624	0.396	-0.0235	0.487
ATCGAAAGGTCGACGAGGTAAGTATACACCGTTT	4.59	3.11	-0.055	2.62	0.428	4.09	2.6	3	1	2.11
TCGAGTAGGTGACCAATGGGGCATTCAGCTTTCT	-0.0525	-0.335	-0.709	-0.15	-1.02	0.875	0.524	1.12	1.01	0.794
TCATAAAGGTAAAAGGTGAAAGTCGGTGTGGTAA	3.11	2.59	0.231	2.75	0.0475	5.08	6.24	6.25	6.38	6.73
AGTCAACGTTCATCTAGGTAACGTAAGATATGCT	-0.27	-0.156	-0.154	-0.204	-0.325	0.365	0.767	0.288	0.292	0.234
CGAATTAGGTCATTGACAGGACAGTGAATAGTAA	4.67	3.39	0.61	2.55	0.269	4.89	6.83	6.02	3.62	5.68
GCTAGCAGTCCATTTGGGTCACTCAATGACGGGC	0.123	-0.125	-0.706	-0.0386	-0.905	0.937	0.41	0.105	-0.37	-0.0818
TCTAGCAGGCCAGTGGGTCACTCAAGAGGTACGG	0.165	0.09	-0.387	0.111	-1.21	1.83	1.59	2.19	1.78	2.09
TCAGACAGGTGAAGGTAACTCAAGTACGCAGTCG	1.22	2.77	0.105	1.47	0.174	1.33	0.828	2.07	4.18	3.03

Sequence	PBM binding z-score [1]	PBM binding z-score [2]	PBM binding z-score [3]	PBM binding z-score [4]	PBM binding z-score [5]	PBM binding z-score [6]	PBM binding z-score [7]	PBM binding z-score [8]	PBM binding z-score [9]	PBM binding z-score [10]
GCTTACGGGTCAAAGGTTATAGCCTGAATAGAAT	7.79	5.8	0.763	5.69	0.503	6.88	11.5	9.6	10.2	11.3
TCAGACAGCTGAAGGTAACTCAGGTACGCAGTCG	-0.16	1.22	-0.677	0.336	-0.931	0.454	0.398	1.49	2.91	2.14
ACTATTAGTTGAGACGAGGGGAACCGATAGGTTG	0.227	-0.0882	-0.278	-0.282	0.604	-0.0604	0.569	-0.00558	0.211	0.143
ATCTCTAGGTAAAGTTCAGTGAGAGATCGATAGA	1.25	1.82	1.42	0.981	0.57	2.42	3.37	3.95	2.06	3.46
CCTCGGAGGACAGAAGGTCAGGGCTGTCCGCTTT	1.42	1.47	0.0831	1.07	-1.01	2.17	-0.206	1.07	-0.426	0.349
TCTGCTAGGTCCACGATGGTCAGCTAATCTGCTA	-0.34	-0.399	-0.522	-0.79	-0.988	-0.24	-0.332	0.324	1.16	0.768
TGTATGAGGTTATAAGATCAGGGAACGTTGCAAA	1.68	1.72	0.117	1.22	0.92	2.51	1.04	1.47	0.966	1.2
CAAACTAGGTCAAGGTCAATGTCGGTTTGTGCCA	6.03	5	3.19	4.14	1.08	5.94	9.35	7.99	6.08	8.16
CCGACTGGAGCAAAGGTTACCATACTCAGTACGA	0.849	1.39	0.0439	1.71	-0.613	4.5	8.49	8.31	8.2	8.54
TAGCCTAGGTCATTGGGCCAGTCTAGTACGCATC	3.99	3.21	0.181	1.78	0.0728	3.41	3.3	3.25	0.536	2.3
ATCGAAAGGCCGAGGTGAGTATAGAGAAAGGGAA	0.0206	-0.227	-0.447	-0.337	-0.455	-0.0261	0.313	-0.133	-0.0137	-0.154
CGTACTGGGCCAAAAAGGTCATTGATGCCGATAA	3.72	4.43	2.93	4.25	0.293	4.69	3.65	4.22	1.71	3.72
TCTATTTGGTCAAAGGTCACACACTCGAAATGCG	6.32	5.68	4.22	5.83	3.24	6.7	10.6	9.27	9.35	10.1
GCTAGCAGGCCATTTGGGTGACTCAATGACGGGC	-0.535	-0.729	-0.901	-1.05	-1.19	0.031	0.218	-0.431	-0.682	-0.48
ACAGATAGGTGAGTGAAGGTAACTCAGCTGGACG	0.482	0.0886	-0.209	-0.39	-0.76	0.462	0.821	0.426	-0.17	0.325
TCTCGGAGGATACGAAGGTCAGAGCTTTCCAGAG	0.399	0.672	-0.0784	0.653	-1.33	1.55	0.177	1.23	1.89	1.51
AGAATGAGGTTATACGTAGATCAGGCAAGAAAGT	1.83	1.82	-0.142	1.29	-0.0449	3.31	1.97	2.21	0.758	1.71
TCTCTGAGGACACGAAGGTCAGAGCTTTCCAGAG	2.1	1.06	0.117	0.798	-0.338	2	0.595	2.08	2.59	2.22
TCTCGGAGGACACGAAGGGTCAGAGCTCGACATC	1.35	1.66	-0.0975	1.19	-1.38	2.06	0.488	1.25	1.85	1.44
ATACCAAGGTGATCGTGAGGTCGTTGGTACTAAC	1.53	1.48	0.698	0.769	0.221	1.51	0.281	0.597	-0.201	0.338
CCGGCTAGGTCAATGGTCAGCTAAAGCAGCTCGC	3.18	1.98	-0.137	1.48	-0.304	2.91	3.63	4.32	1.63	4.03
GCTAGTTGTTCAGTAAAAGGTCACACACCGGTCG	3.26	4.29	4.24	4.06	0.882	4.13	1.84	3.57	1.49	3.27
TCGAGTAGGTTGGGGGCATTCAGAATGGCGTCGA	1.39	1.94	0.352	3.96	6.82	2.48	0.614	2.35	2.29	2.28
ATCTCTAGGTAAAGATAGTTCAGTGGATGCAAAT	0.0236	4.13	0.642	0.57	0.439	0.29	0.474	0.242	0.139	0.257

— the supplement of paper PMC6555819
